# Source: PubChem BioAssay AID2284110 (EPA ToxCast)
# Inconclusive results are not listed. Activity calls are given as the source filed them. The calls were made as follows: active = hit-call score of the fitted dose curve at least 0.9, where 1 is the maximum; inconclusive = response in the unintended direction; inactive = score below 0.9.
# Target: human Adrenoceptor Receptor alpha1A Antagonism, conducted at France lab site, ADRA1A (gene 148) (UniProt P35348)
# Assay: ERF_FR_GPCR_hADRA1A: Eurofins (ERF) G Protein-Coupled Receptor (GPCR) Radioligand Binding LeadHunter Assay for human Adrenoceptor Receptor alpha1A Antagonism, conducted at France lab site
# Experimental: ERF_FR_GPCR_hADRA1A is a biochemical, single-readout assay that uses extracted gene-proteins in a cell-free assay. Measurements were taken 1 hour after chemical dosing in a 96-well plate. See alpha1A Human Adrenoceptor GPCR Binding (Antagonist Radioligand) Assay, Cerep.ERF_FR_GPCR_hADRA1A is an assay component calculated from the ERF_FR_GPCR_hADRA1A assay. It is designed to measure radioligand binding using a type of binding reporter as detected by scintillation counting with radiometry technology.Data from the assay component ERF_FR_GPCR_hADRA1A was analyzed at the assay endpoint, ERF_FR_GPCR_hADRA1A, in the positive analysis fitting direction relative to DMSO as the negative control and baseline of activity. Using a type of binding reporter, loss-of-signal activity can be used to understand changes in binding as they relate to gene ADRA1A. To generalize the intended target to other relatable targets, this assay endpoint is annotated to the gpcr intended target family, where the subfamily is adrenoceptor.
# Human cells are incubated for 60 minutes in room temprature, using [3H]prazosin ligand at 0.1 Kd (nM) with WB-4101 control inhibitor.Test Sample Requirements: Minimum for 1) Screen: 60 ul of 10 mM stock -OR- 1 mg (pre-weighed) for […] uM final testing. 2) Dose Response: 90 ul of 10 mM stock -OR- 1 mg (pre-weighed) for a top concentration at 10 uM.
# human Adrenoceptor Receptor alpha1A Antagonism, conducted at France lab site, ADRA1A (gene 148), sequence (P35348 whole entry, looked up): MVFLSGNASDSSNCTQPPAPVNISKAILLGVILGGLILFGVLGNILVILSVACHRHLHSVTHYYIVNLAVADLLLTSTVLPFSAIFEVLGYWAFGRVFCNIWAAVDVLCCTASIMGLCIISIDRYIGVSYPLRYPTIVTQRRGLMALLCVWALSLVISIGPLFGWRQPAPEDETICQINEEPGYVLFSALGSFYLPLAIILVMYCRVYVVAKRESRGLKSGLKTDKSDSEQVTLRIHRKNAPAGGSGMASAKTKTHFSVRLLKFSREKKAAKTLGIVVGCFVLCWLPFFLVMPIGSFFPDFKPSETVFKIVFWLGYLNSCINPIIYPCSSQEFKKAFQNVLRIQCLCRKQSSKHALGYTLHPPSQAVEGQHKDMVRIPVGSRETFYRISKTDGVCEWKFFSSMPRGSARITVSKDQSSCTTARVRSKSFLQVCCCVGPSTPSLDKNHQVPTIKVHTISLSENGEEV
row,SMILES,AC50
1,O=C(/C=C/c1ccc(O)cc1)CC(=O)/C=C/c1ccc(O)cc1,205 nM (active)
2,COc1cc(/C=C/C(=O)CC(=O)/C=C/c2ccc(O)c(OC)c2)ccc1O,258 nM (active)
